Results taken from PubChem BioAssay AID1159580 (chemical genetic matrix, 2015).
Several values for one entry are separate records, joined by “and”; a condition that tells them apart may be missing. Identical values can stand only once. Out of some 5,500 compounds screened, about 2,000 (36%) were called active. Another 18% or so got no clear call; they are omitted. Cut-off read from the data, not from the text of the source: active = normalized growth mostly below about 0.91 (no sharp cut-off); inconclusive = no clear call, values can overlap the other calls; inactive = mostly above about 0.92. The list shows a part of the results.

Assay: chemical genetic growth profiling, strain panel (AID 1159580);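 note: tested at 20 µM; growth read once vehicle control cultures reached saturation at 30 °C; 1 = growth at the plate median or of vehicle wells; lower values mean less growth of the strain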
Details: S. cerevisiae deletion strains, growth OD

Measured: normalized growth

C[C@@H]1O[C@@H](O[C@H]2[C@@H](Oc3cc(O)c4c(c3)O[C@H](c3ccc(O)cc3)CC4=O)O[C@H](CO)[C@@H](O)[C@@H]2O)[C@H](O)[C@H](O)[C@H]1O
inactive: locus YAL013W, strain DEP1, stronger effect = lower value 1 | locus YAL021C, strain ccr4, stronger effect = lower value 0.969 | locus YAL026C, strain drs2, stronger effect = lower value 0.977 | locus YAL030W, strain snc1, stronger effect = lower value 0.956 | locus YBL061C, strain skt5, stronger effect = lower value 0.96 | locus YBR009C, strain hhf1, stronger effect = lower value 0.971 | locus YBR021W, strain FUR4, stronger effect = lower value 1.02 | locus YBR023C, strain chs3, stronger effect = lower value 0.978 | locus YBR171W, strain sec66, stronger effect = lower value 0.977 | locus YBR229C, strain ROT2, stronger effect = lower value 0.956 | locus YBR231C, strain swc5, stronger effect = lower value 0.97 | locus YBR279W, strain paf1, stronger effect = lower value 0.975 | locus YCL011C, strain gbp2, stronger effect = lower value 0.957 | locus YCL016C, strain dcc1, stronger effect = lower value 0.972 | locus YCL029C, strain bik1, stronger effect = lower value 0.991 | locus YCL061C, strain MRC1, stronger effect = lower value 0.985 | locus YCL069W, strain vba3, stronger effect = lower value 0.97 | locus YCR088W, strain abp1, stronger effect = lower value 0.979 | locus YDL005C, strain med2, stronger effect = lower value 0.967 | locus YDL035C, strain GPR1, stronger effect = lower value 0.996 | locus YDL040C, strain nat1, stronger effect = lower value 0.981 | locus YDL074C, strain BRE1, stronger effect = lower value 0.975 | locus YDL101C, strain DUN1, stronger effect = lower value 0.977 | locus YDL134C, strain PPH21, stronger effect = lower value 0.956 | locus YDL185W, strain tfp1, stronger effect = lower value 0.992 | locus YDL192W, strain arf1, stronger effect = lower value 0.995 | locus YDR001C, strain nth1, stronger effect = lower value 0.954 | locus YDR069C, strain doa4, stronger effect = lower value 0.97 | locus YDR101C, strain arx1, stronger effect = lower value 0.997 | locus YDR137W, strain rgp1, stronger effect = lower value 0.983 | locus YDR150W, strain NUM1, stronger effect = lower value 0.977 | locus YDR159W, strain sac3, stronger effect = lower value 0.978 | locus YDR162C, strain NBP2, stronger effect = lower value 0.992 | locus YDR195W, strain ref2 0.956 | locus YDR297W, strain sur2, stronger effect = lower value 0.984 | locus YDR318W, strain mcm21, stronger effect = lower value 0.994 | locus YDR334W, strain swr1, stronger effect = lower value 0.942 | locus YDR335W, strain msn5, stronger effect = lower value 0.969 | locus YDR388W, stronger effect = lower value 1 | locus YDR392W, strain spt3, stronger effect = lower value 0.934 | locus YDR502C, strain sam2, stronger effect = lower value 1 | locus YEL003W, strain gim4, stronger effect = lower value 0.967 | locus YEL037C, strain rad23, stronger effect = lower value 0.966 | locus YEL061C, strain CIN8 (second series), stronger effect = lower value 0.964 | locus YEL061C, strain CIN8, stronger effect = lower value 1 | locus YER015W, strain faa2, stronger effect = lower value 0.959 | locus YER016W, strain bim1, stronger effect = lower value 0.971 | locus YER110C, stronger effect = lower value 0.986 | locus YER111C, strain swi4, stronger effect = lower value 0.983 | locus YER155C, strain BEM2 (second series), stronger effect = lower value 0.972 | locus YER155C, strain BEM2, stronger effect = lower value 1.01 | locus YER167W, strain BCK2, stronger effect = lower value 1 | locus YFR010W, strain ubp6, stronger effect = lower value 0.954 | locus YGL078C, strain dbp3, stronger effect = lower value 0.991 | locus YGL086W, strain mad1, stronger effect = lower value 0.998 | locus YGL167C, strain pmr1, stronger effect = lower value 0.977 | locus YGL173C, strain kem1, stronger effect = lower value 0.946 | locus YGL227W, strain vid30, stronger effect = lower value 0.975 | locus YGL240W, strain doc1, stronger effect = lower value 0.991 | locus YGL248W, strain PDE1, stronger effect = lower value 0.979 | locus YGL253W, strain hxk2, stronger effect = lower value 0.977 | locus YGR078C, strain PAC10, stronger effect = lower value 0.987 | locus YGR135W, strain pre9, stronger effect = lower value 1 | locus YGR229C, strain SMI1, stronger effect = lower value 0.987 | locus YGR252W, strain gcn5, stronger effect = lower value 0.991 | locus YHR013C, strain ard1, stronger effect = lower value 0.943 | locus YHR027C, strain rpn1, stronger effect = lower value 0.959 | locus YHR030C, strain SLT2, stronger effect = lower value 0.99 and 1 | locus YHR079C, strain IRE1 (second series), stronger effect = lower value 0.999 | locus YHR079C, strain IRE1, stronger effect = lower value 0.989 | locus YHR094C, strain hxt1, stronger effect = lower value 0.996 | locus YHR129C, strain ARP1, stronger effect = lower value 0.993 | locus YHR142W, strain chs7, stronger effect = lower value 0.921 | locus YHR200W, strain rpn10, stronger effect = lower value 1 | locus YIL066C, strain RNR3, stronger effect = lower value 0.976 | locus YIL073C, strain SPO22, stronger effect = lower value 0.946 | locus YIL125W, strain kgd1, stronger effect = lower value 0.999 | locus YIR030C, strain dcg1, stronger effect = lower value 0.986 | locus YJL092W, strain hpr5, stronger effect = lower value 0.967 | locus YJL095W, strain BCK1 (second series), stronger effect = lower value 0.968 | locus YJL095W, strain BCK1, stronger effect = lower value 0.998 and 1 | locus YJL115W, strain asf1, stronger effect = lower value 0.938 | locus YJL129C, strain trk1, stronger effect = lower value 0.939 | locus YJL134W, strain LCB3, stronger effect = lower value 0.985 | locus YJL154C, strain vps35, stronger effect = lower value 0.961 | locus YJL164C, strain tpk1, stronger effect = lower value 0.98 | locus YJL166W, strain qcr8, stronger effect = lower value 0.977 | locus YJL168C, strain set2, stronger effect = lower value 1 | locus YJL187C, strain SWE1 (second series), stronger effect = lower value 0.968 | locus YJL187C, strain SWE1, stronger effect = lower value 0.974 | locus YJR043C, strain POL32, stronger effect = lower value 0.995 | locus YJR066W, strain TOR1, stronger effect = lower value 0.926
